{
  "source": "paper PMC7819943",
  "about": "“Rice protein-binding microarrays: a tool to detect cis-acting elements near promoter regions in rice”",
  "note": "Over roughly 39,000 sequences, “fluorescence intensity (a.u.)” has its median near 4,300; the highest 2% begin near 39,000. This is one part of a sample in which the highest values are shown more often than they occur.",
  "data": [
    {"biological_target": "T1, OsSMF1 (Oryza sativa, UniProt Q6ZLB0 1-436)", "T1 sequence": "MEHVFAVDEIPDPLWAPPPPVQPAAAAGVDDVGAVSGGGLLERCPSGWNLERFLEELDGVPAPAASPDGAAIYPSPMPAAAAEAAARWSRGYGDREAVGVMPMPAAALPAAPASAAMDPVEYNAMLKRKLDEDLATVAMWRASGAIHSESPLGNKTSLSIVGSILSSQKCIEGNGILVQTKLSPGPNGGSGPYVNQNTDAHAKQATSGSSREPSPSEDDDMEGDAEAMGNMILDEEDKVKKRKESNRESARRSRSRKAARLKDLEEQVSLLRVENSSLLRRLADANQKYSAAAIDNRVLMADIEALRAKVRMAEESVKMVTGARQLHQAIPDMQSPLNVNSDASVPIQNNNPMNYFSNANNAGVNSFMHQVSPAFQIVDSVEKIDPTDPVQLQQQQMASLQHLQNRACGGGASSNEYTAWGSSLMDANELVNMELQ", "test": "protein-binding microarray (RPBM); PBS, 2% BSA, 51.3 ng/ul salmon testes DNA, 50 uM zinc acetate, 200 nM TF, 25 C, 1 h; high values mean tight binding", "conditions": "protein: recombinant; tags: N-terminal polyhistidine and DsRed monomer fusion (pET32a); chain copies: 2; label: CyDye5-dUTP incorporated in the synthesized complementary strand; 3' TTTTT single-stranded linker to array surface; dsDNA, one strand shown", "summary_of_the_method": "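An Axon 4000B scanner gave the binding signal as per-feature fluorescence intensity in arbitrary units. This followed washing of a custom Agilent array that had been incubated for 1 h at 25 °C with 200 nM protein in PBS, 2% BSA, salmon testes DNA and 50 µM zinc acetate. The proteins were transcription factors fused at the N-terminus to polyhistidine and DsRed, expressed in E. coli BL21-CodonPlus and purified on Ni–NTA.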", "values": [
      {"sequence": "CTCCTACATGCACTCCCCTCTACAAAACCACAACCAGCATCGGAGTCACCTAGTGCAG", "binding signal": "3600 fluorescence intensity (a.u.)"},
      {"sequence": "ACAAAGGAGAAGAAGCCATGATGTGGAGTTGGCCGGTGGCCGGAGTCACCTAGTGCAG", "binding signal": "3800 fluorescence intensity (a.u.)"},
      {"sequence": "CAACAAATTTAAATTTATAGACGTCACCATACTGAAGGCGCGGAGTCACCTAGTGCAG", "binding signal": "5460 fluorescence intensity (a.u.)"},
      {"sequence": "AAACTGGCAAACGCGTCACATGAGTTTTACCTACCAATGTCGGAGTCACCTAGTGCAG", "binding signal": "3230 fluorescence intensity (a.u.)"},
      {"sequence": "CGCGCGAGTGCTAGGAAGCTGAGTCACGCCCGCCCTCCTCCGGAGTCACCTAGTGCAG", "binding signal": "10700 fluorescence intensity (a.u.)"},
      {"sequence": "TGTGGTTGGTGTCGATTTGGAATGGGGTGAAATGGACTGGCGGAGTCACCTAGTGCAG", "binding signal": "3260 fluorescence intensity (a.u.)"},
      {"sequence": "TCAGTAGTTGCTTCTCGCAACGTCACAGGCTTTAGATGCACGGAGTCACCTAGTGCAG", "binding signal": "44200 fluorescence intensity (a.u.)"},
      {"sequence": "GTGCCTGCTCGATCGAGTCGTGGCGGCGGCGGAGTCAACTCGGAGTCACCTAGTGCAG", "binding signal": "3370 fluorescence intensity (a.u.)"},
      {"sequence": "CACCTGCAGCTGCCACGTCAGAGCCACGTCGGATTCCAACCGGAGTCACCTAGTGCAG", "binding signal": "40800 fluorescence intensity (a.u.)"},
      {"sequence": "AGCGGCAGTAGCAAGGGAGCTAGGCCCCGAAGGAAAACCGCGGAGTCACCTAGTGCAG", "binding signal": "46000 fluorescence intensity (a.u.)"},
      {"sequence": "ATCACGTGATTAAAACAGTAATTATCGAGCACGGAAGGAACGGAGTCACCTAGTGCAG", "binding signal": "40600 fluorescence intensity (a.u.)"},
      {"sequence": "AAAGCAACAGCAGCCCAGCACACCACAGCACAGCGCCGCTCGGAGTCACCTAGTGCAG", "binding signal": "3180 fluorescence intensity (a.u.)"},
      {"sequence": "TCGTCGCACGACCAGACCAGCAGCACCAACTCCCTTTCTGCGGAGTCACCTAGTGCAG", "binding signal": "3160 fluorescence intensity (a.u.)"},
      {"sequence": "GTACGCGAGCATCCCGGCGTTGTCGAGGCGCTCCAGGACGCGGAGTCACCTAGTGCAG", "binding signal": "40200 fluorescence intensity (a.u.)"},
      {"sequence": "GAGTTGAGTTTAGACTTTCTAGAGTGGTATATGTATGTTTCGGAGTCACCTAGTGCAG", "binding signal": "40900 fluorescence intensity (a.u.)"},
      {"sequence": "CCATCTTCATCTCCATATCTTCTCCTCCTCGCGTCGGCAGCGGAGTCACCTAGTGCAG", "binding signal": "3270 fluorescence intensity (a.u.)"},
      {"sequence": "TTAAGGTGTGTTTAGTTCCACGTCAAAATTAGAAGTTTGACGGAGTCACCTAGTGCAG", "binding signal": "7090 fluorescence intensity (a.u.)"},
      {"sequence": "TCACTCAAATTTACAGTGCATTTTCTTGTAAGTTACAGTGCGGAGTCACCTAGTGCAG", "binding signal": "4800 fluorescence intensity (a.u.)"},
      {"sequence": "TCTAACCCCGCCTGCAGATCCGCTCCATCGATTCCCTCCCCGGAGTCACCTAGTGCAG", "binding signal": "31700 fluorescence intensity (a.u.)"},
      {"sequence": "CCTCTAGATCCTCTATGGTACTATATGTACAGTGCTGTTTCGGAGTCACCTAGTGCAG", "binding signal": "42900 fluorescence intensity (a.u.)"},
      {"sequence": "AAAACAAATATAGAGGAGACAGCTCATTTTATTTCCTTGACGGAGTCACCTAGTGCAG", "binding signal": "3340 fluorescence intensity (a.u.)"},
      {"sequence": "AATTGCCACGTAAGCGCCATGTCAGTGCCACGTCAAATTACGGAGTCACCTAGTGCAG", "binding signal": "33800 fluorescence intensity (a.u.)"},
      {"sequence": "ATAAGTACGAATACTAAGTACGTGTGTGTTTGGAGGGTGTCGGAGTCACCTAGTGCAG", "binding signal": "4340 fluorescence intensity (a.u.)"},
      {"sequence": "AAACAGAGGGGAAGAGAGAGGATCGTCGTCGACGATGATGCGGAGTCACCTAGTGCAG", "binding signal": "3200 fluorescence intensity (a.u.)"},
      {"sequence": "CTCCATCTCGCAGTCGCAGTGCCAGCTAAGGCCTTGTACACGGAGTCACCTAGTGCAG", "binding signal": "3240 fluorescence intensity (a.u.)"},
      {"sequence": "TGTGTTCTCAATTTTGCGTGTTCTCAATGACACGTGAACACGGAGTCACCTAGTGCAG", "binding signal": "5630 fluorescence intensity (a.u.)"},
      {"sequence": "GAGGAGTGGGAGGAAAATGAGTGGTGGGGAAAGGATAGGGCGGAGTCACCTAGTGCAG", "binding signal": "4150 fluorescence intensity (a.u.)"},
      {"sequence": "GAAGCTGTCATCGCTGATGCGGCGAAGAGATCATCATCACCGGAGTCACCTAGTGCAG", "binding signal": "4450 fluorescence intensity (a.u.)"},
      {"sequence": "GCAATGCATTTCAAATTCAGGACCCCATAGAGAAATCAACCGGAGTCACCTAGTGCAG", "binding signal": "29200 fluorescence intensity (a.u.)"},
      {"sequence": "TAAAAGCCAAGCACCATCTCGAAGTCTTCTTCCTCCTCCACGGAGTCACCTAGTGCAG", "binding signal": "12500 fluorescence intensity (a.u.)"},
      {"sequence": "TATGTCAATACTGTATGCATATATTAACATAAAATATCTCCGGAGTCACCTAGTGCAG", "binding signal": "4760 fluorescence intensity (a.u.)"},
      {"sequence": "GGTGCAGTTCATCATATGTGTTAGACTAATTGAGTAATTGCGGAGTCACCTAGTGCAG", "binding signal": "36500 fluorescence intensity (a.u.)"},
      {"sequence": "TTTTGAGCCTAGTTAGTCCATGATTAGCCATAAATGCTACCGGAGTCACCTAGTGCAG", "binding signal": "4540 fluorescence intensity (a.u.)"},
      {"sequence": "GGGGTGCTTCACAAATCCCCTTGCGTACATGAGGTGTTTTCGGAGTCACCTAGTGCAG", "binding signal": "3320 fluorescence intensity (a.u.)"},
      {"sequence": "TTTCTTTTCTTCTTTCCTTCTCCCCACGGAGGTGTACGTACGGAGTCACCTAGTGCAG", "binding signal": "3440 fluorescence intensity (a.u.)"},
      {"sequence": "TCGATTCCAGCTGTGGCACCCATAGAGAAATGAGCCCGTCCGGAGTCACCTAGTGCAG", "binding signal": "56300 fluorescence intensity (a.u.)"},
      {"sequence": "CTGTAGAACTTGGACCAGCAGCATCAGCAGTAGTAGCAGGCGGAGTCACCTAGTGCAG", "binding signal": "3140 fluorescence intensity (a.u.)"},
      {"sequence": "CGACTGAAGACTTGGACACGGTCAGTCTTTCTGCCGTGTTCGGAGTCACCTAGTGCAG", "binding signal": "5080 fluorescence intensity (a.u.)"},
      {"sequence": "CATGCTATGTGCTCAAAGGGCAACGGTCGACGTGTGCCTTCGGAGTCACCTAGTGCAG", "binding signal": "4110 fluorescence intensity (a.u.)"},
      {"sequence": "GCTTATCGATAAACTCAGTGTATTTGCATTCAAATTTTGACGGAGTCACCTAGTGCAG", "binding signal": "3660 fluorescence intensity (a.u.)"},
      {"sequence": "TTCATTCCCAAATGCCACCCGGGCCCACATGTCAGCCTCACGGAGTCACCTAGTGCAG", "binding signal": "4670 fluorescence intensity (a.u.)"},
      {"sequence": "TGGCTCCCACGTTAACTTAGCCGCCACGTCAGCTAAAACCCGGAGTCACCTAGTGCAG", "binding signal": "46600 fluorescence intensity (a.u.)"}
    ]}
  ]
}
